Source: PubChem BioAssay AID1159580 (chemical genetic matrix, 2015)
Where “and” joins values, the source holds several entries; their conditions need not be identical. Equal entries are not always repeated. Among all 5,500 compounds or so, about 2,000 (36%) were called active. Inconclusive results (about 18%) are left out. No stated cut-off is given here; in the data, active means normalized growth mostly below about 0.91 (no sharp cut-off); inconclusive means no clear call, values can overlap the other calls; inactive means mostly above about 0.92. The list shows a part of the results.

Assay: chemical genetic growth profiling, strain panel (AID 1159580);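 further: tested at 20 µM; growth read once vehicle control cultures reached saturation at 30 °C; 1 = growth at the plate median or of vehicle wells; lower values mean less growth of the strain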
Conditions: S. cerevisiae deletion strains, growth OD

Measured: normalized growth

OC(CCN1CCCC1)(c1ccccc1)C1CCCCC1 (centres undefined)
inactive: locus YAL021C, strain ccr4, hits give low values 0.994 | locus YAL026C, strain drs2, hits give low values 1 | locus YAL030W, strain snc1, hits give low values 0.986 | locus YBL061C, strain skt5, hits give low values 0.989 | locus YBR009C, strain hhf1, hits give low values 1 | locus YBR021W, strain FUR4, hits give low values 0.947 | locus YBR023C, strain chs3, hits give low values 0.987 | locus YBR171W, strain sec66, hits give low values 0.965 | locus YBR229C, strain ROT2, hits give low values 0.988 | locus YBR231C, strain swc5, hits give low values 0.977 | locus YBR279W, strain paf1, hits give low values 1 | locus YCL011C, strain gbp2, hits give low values 0.998 | locus YCL016C, strain dcc1, hits give low values 1.01 | locus YCL029C, strain bik1, hits give low values 0.985 | locus YCL061C, strain MRC1, hits give low values 0.976 | locus YCL069W, strain vba3, hits give low values 0.98 | locus YCR088W, strain abp1, hits give low values 0.976 | locus YDL005C, strain med2, hits give low values 0.984 | locus YDL035C, strain GPR1, hits give low values 0.994 | locus YDL040C, strain nat1, hits give low values 0.989 | locus YDL074C, strain BRE1, hits give low values 1.01 | locus YDL101C, strain DUN1, hits give low values 0.995 | locus YDL134C, strain PPH21, hits give low values 0.99 | locus YDL185W, strain tfp1, hits give low values 0.979 | locus YDL192W, strain arf1, hits give low values 0.986 | locus YDR001C, strain nth1, hits give low values 0.991 | locus YDR069C, strain doa4, hits give low values 0.986 | locus YDR101C, strain arx1, hits give low values 0.982 | locus YDR137W, strain rgp1, hits give low values 1.05 | locus YDR150W, strain NUM1, hits give low values 1 | locus YDR159W, strain sac3, hits give low values 0.991 | locus YDR162C, strain NBP2, hits give low values 0.995 | locus YDR195W, strain ref2 0.942 | locus YDR297W, strain sur2, hits give low values 0.978 | locus YDR318W, strain mcm21, hits give low values 0.973 | locus YDR334W, strain swr1, hits give low values 0.983 | locus YDR335W, strain msn5, hits give low values 0.981 | locus YDR388W, hits give low values 0.976 | locus YDR392W, strain spt3, hits give low values 1 | locus YDR502C, strain sam2, hits give low values 1 | locus YEL003W, strain gim4, hits give low values 0.975 | locus YEL037C, strain rad23, hits give low values 0.982 | locus YEL061C, strain CIN8 (second series), hits give low values 0.986 | locus YEL061C, strain CIN8, hits give low values 0.998 | locus YER015W, strain faa2, hits give low values 0.989 | locus YER016W, strain bim1, hits give low values 0.998 | locus YER110C, hits give low values 0.975 | locus YER111C, strain swi4, hits give low values 1 | locus YER155C, strain BEM2 (second series), hits give low values 0.946 | locus YER155C, strain BEM2, hits give low values 0.99 | locus YER167W, strain BCK2, hits give low values 0.992 | locus YFR010W, strain ubp6, hits give low values 0.976 | locus YGL078C, strain dbp3, hits give low values 0.985 | locus YGL086W, strain mad1, hits give low values 0.994 | locus YGL167C, strain pmr1, hits give low values 0.985 | locus YGL173C, strain kem1, hits give low values 0.972 | locus YGL227W, strain vid30, hits give low values 0.99 | locus YGL240W, strain doc1, hits give low values 0.963 | locus YGL248W, strain PDE1, hits give low values 0.996 | locus YGL253W, strain hxk2, hits give low values 1.01 | locus YGR078C, strain PAC10, hits give low values 0.998 | locus YGR135W, strain pre9, hits give low values 0.983 | locus YGR229C, strain SMI1, hits give low values 0.993 | locus YGR252W, strain gcn5, hits give low values 1.01 | locus YHR013C, strain ard1, hits give low values 1 | locus YHR027C, strain rpn1, hits give low values 0.991 | locus YHR030C, strain SLT2, hits give low values 0.987 and 1.02 | locus YHR079C, strain IRE1 (second series), hits give low values 0.977 | locus YHR079C, strain IRE1, hits give low values 1.02 | locus YHR094C, strain hxt1, hits give low values 0.975 | locus YHR129C, strain ARP1, hits give low values 1 | locus YHR142W, strain chs7, hits give low values 0.999 | locus YHR200W, strain rpn10, hits give low values 0.974 | locus YIL066C, strain RNR3, hits give low values 0.989 | locus YIL073C, strain SPO22, hits give low values 0.957 | locus YIL125W, strain kgd1, hits give low values 0.967 | locus YIR030C, strain dcg1, hits give low values 0.985 | locus YJL092W, strain hpr5, hits give low values 0.969 | locus YJL095W, strain BCK1 (second series), hits give low values 0.986 | locus YJL095W, strain BCK1, hits give low values 1 and 1.03 | locus YJL115W, strain asf1, hits give low values 0.987 | locus YJL129C, strain trk1, hits give low values 0.973 | locus YJL134W, strain LCB3, hits give low values 0.994 | locus YJL154C, strain vps35, hits give low values 0.991 | locus YJL164C, strain tpk1, hits give low values 1.01 | locus YJL166W, strain qcr8, hits give low values 0.952 | locus YJL168C, strain set2, hits give low values 0.974 | locus YJL187C, strain SWE1 (second series), hits give low values 0.989 | locus YJL187C, strain SWE1, hits give low values 0.996
